Laboratory results as given in PubChem BioAssay (NCI).
This is part of a sample that, as a whole, favours compounds with a hit. Of some 79,000 tested, about 15% had one in any assay. Unmarked numbers belong to inactive results. Active and inactive are the calls of the source. Cut-off read from the data, not from the text of the source: active = growth inhibition above about 70%; inactive = the rest.

Legend:
[1] = NCI Yeast Anticancer Drug Screen. Data for the rad50 strain (AID 155);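 note: 0% = growth of vehicle-only cultures of the same strain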; conditions: S. cerevisiae rad50 strain growth inhibition, hits give high values
Method in brief: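 Inhibition values express reduced yeast growth in compound-treated cultures relative to vehicle-treated controls.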

[2] = NCI Yeast Anticancer Drug Screen. Data for the mec2-1 strain (AID 157); conditions: S. cerevisiae mec2-1 strain, hits give high values
Method in brief: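 Using mec2-1 yeast: add compound, measure growth, express inhibition versus vehicle-treated cultures.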

[3] = NCI Yeast Anticancer Drug Screen. Data for the sgs1 mgt1 strain (AID 161);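 note: 0% = growth of cultures given vehicle only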; conditions: S. cerevisiae sgs1 mgt1 strain, hits give high values
Method in brief: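 Growth of a repair-deficient yeast mutant was monitored after compound treatment and expressed as inhibition relative to vehicle-treated cultures.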

[4] = NCI Yeast Anticancer Drug Screen. Data for the cln2 rad14 strain (AID 165);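 note: 0% = growth equal to vehicle treated cultures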; conditions: S. cerevisiae cln2 rad14 strain, hits give high values
Method in brief: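 Yeast strain cln2 rad14, bearing defects in cell cycle control and DNA repair, serves as the test system; values reflect growth inhibition compared with vehicle.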

[5] = NCI Yeast Anticancer Drug Screen. Data for the bub3 strain (AID 167); conditions: S. cerevisiae bub3 mutant strain, hits give high values
Method in brief: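 Steps: expose the mutant yeast strain to compound; grow alongside vehicle-treated cultures; measure growth; express inhibition against the vehicle cultures.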

[6] = NCI Yeast Anticancer Drug Screen. Data for the mlh1 rad18 strain (AID 175); conditions: S. cerevisiae mlh1 rad18 strain growth inhibition, hits give high values
Method in brief: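 Steps: expose repair-defective yeast to compound; measure growth; express inhibition against vehicle-treated controls.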

[7] = at 5.0 µM (retest, dose inferred, filed as 0.5)
[8] = at 50.0 µM (retest, dose inferred, filed as 5.0)

| SMILES | growth inhibition [1, 7] | growth inhibition [1, 8] | growth inhibition ([1]; at 50.0 µM) | growth inhibition [2, 7] | growth inhibition [2, 8] | growth inhibition ([2]; at 50.0 µM) | growth inhibition [3, 7] | growth inhibition [3, 8] | growth inhibition ([3]; at 50.0 µM) | growth inhibition [4, 7] | growth inhibition [4, 8] | growth inhibition ([4]; at 50.0 µM) | growth inhibition [5, 7] | growth inhibition [5, 8] | growth inhibition ([5]; at 50.0 µM) | growth inhibition [6, 7] | growth inhibition [6, 8] | growth inhibition ([6]; at 50.0 µM) |
| --- | --- | --- | --- | --- | --- | --- | --- | --- | --- | --- | --- | --- | --- | --- | --- | --- | --- | --- |
| O=c1cc(-c2ccccc2)oc(-c2ccccc2)c1 | -152% | -105% | 82.4% (active) | -55% | -50% | 19.4% | -71% | -59% | 11% | -68% | -82% | -20.1% | -68% | -56% | 20% | -123% | -103% | 43.6% |
| c1ccc(-c2cc(N3CCCCC3)c(-c3ccccc3)o2)cc1 | -1% | 11% | 21.4% | 9% | 14% | 1.1% | 8% | 28% | 44.4% | 1% | 0% | -5.7% | 7% | 12% | 85.4% (active) | 15% | 43% | 25.1% |
| CCCc1cc2c(cc1CS(=O)(=O)CC)OCO2 | -4% | 9% | -9.1% | -4% | -2% | 2.3% | -7% | -5% | 1.1% | -7% | 0% | 23.3% | 23% | 17% | 16.7% | -4% | -6% | 3.75% |
| CCCCCCN(CCCCCC)CCCC(O)c1cccc2ccccc12 (configuration not stated) | -2% | -5% | 99.2% (active) | 2% | 2% | 99.3% (active) | 0% | 1% | 99.2% (active) | 0% | -3% | 99.2% (active) | -2% | 2% | 97% (active) | 1% | -3% | 99.2% (active) |
| CCCCCCCOC(=O)c1cc2cc(C(CC)C(CC)c3ccc(O)cc3)ccc2oc1=O (configuration not stated) | 23% | 47% | 83.1% (active) | 37% | 23% | 91.3% (active) | 47% | 65% | 82% (active) | 30% | 74% (active) | 87.4% (active) | 11% | 45% | 68.9% | 41% | 57% | 88.9% (active) |
| N#CC(Cl)CS(=O)(=O)c1ccccc1 (configuration not stated) | 81% (active) | 100% (active) | 99.5% (active) | 96% (active) | 100% (active) | 99.5% (active) | 31% | 99% (active) | 99.5% (active) | 49% | 99% (active) | 99.2% (active) | 95% (active) | 100% (active) | 95.2% (active) | 88% (active) | 100% (active) | 99.5% (active) |
| CC(C)c1cc(O)c2c(c1O)C1CC3C(C)(C)CCC[C@]23C(=O)O1 (some centres not stated) | 1% | 49% | 92.5% (active) | 9% | 82% (active) | 95% (active) | -5% | 76% (active) | 92% (active) | 4% | 61% | 88.2% (active) | 1% | 64% | 94.7% (active) | 3% | 68% | 96.2% (active) |
| Nc1cc(F)c(F)cc1Sc1cc(F)c(F)cc1N | 39% | 95% (active) | 99.2% (active) | 31% | 99% (active) | 99.2% (active) | 52% | 98% (active) | 99.2% (active) | 41% | 98% (active) | 89.9% (active) | 29% | 98% (active) | 99.5% (active) | 54% | 97% (active) | 99.2% (active) |
| [Cu+2].[NH-]c1ccccc1O.[NH-]c1ccccc1[OH2+] | 7% | 69% | 50.6% | 20% | 80% (active) | 46.6% | 15% | 67% | 60.4% | 11% | 59% | 35.8% | 45% | 67% | 75.8% (active) | 28% | 82% (active) | 75.6% (active) |
| O=C1C(=O)C(Br)(c2ccccc2)C(=O)C1c1ccccc1 (configuration not stated) | -16% | 4% | 52.5% | -22% | 2% | 71.4% (active) | -19% | 8% | 13.2% | -2% | 72% (active) | 93.8% (active) | 85% (active) | 97% (active) | 97.7% (active) | 7% | 20% | 97.7% (active) |
| CCCNCC/C=C/[Si](C)(C)C | -17% | 99% (active) | 98.7% (active) | -9% | 99% (active) | 96.5% (active) | -3% | 99% (active) | 97.6% (active) | 4% | 99% (active) | 98.5% (active) | -2% | 99% (active) | 98.8% (active) | 10% | 99% (active) | 98.8% (active) |
| CCCCCN1C(=O)CC(C(=O)OCC)=C1C | 3% | -14% | -12% | -3% | -8% | -17.2% | -4% | -14% | -23.9% | -9% | 1% | 76.5% (active) | -3% | 3% | 30.3% | 1% | -10% | 9.1% |
| Cc1ccc(Sc2ccc(C)cc2[N+](=O)[O-])c([N+](=O)[O-])c1 | 33% | 40% | 2.7% | 31% | 35% | -10.7% | 69% | 68% | 66.2% | 39% | 37% | 20.5% | 56% | 56% | 29.1% | 43% | 53% | -8.85% |
| Cc1cccc2c(CBr)cc(=O)[nH]c12 | 7% | 91% (active) | 86.8% (active) | 15% | 98% (active) | 90.1% (active) | 13% | 92% (active) | 84.3% (active) | 4% | 61% | 91.5% (active) | 12% | 96% (active) | 94.2% (active) | 35% | 97% (active) | 95.7% (active) |
| O=[N+]([O-])c1cc(C(F)(F)F)cc([N+](=O)[O-])c1CCl | 100% (active) | 100% (active) | 99.7% (active) | 100% (active) | 100% (active) | 99.8% (active) | 100% (active) | 100% (active) | 99.6% (active) | 100% (active) | 100% (active) | 99.4% (active) | 100% (active) | 100% (active) | 99.4% (active) | 100% (active) | 100% (active) | 99.7% (active) |
| O=C(Nc1ccccc1O)/C(Cl)=C/Cl | -153% | 95% (active) | 98.2% (active) | -47% | 97% (active) | 97.8% (active) | -57% | 96% (active) | 78.8% (active) | -67% | 95% (active) | 93.5% (active) | -63% | 96% (active) | 94.8% (active) | -134% | 96% (active) | 99.3% (active) |
| [N-]=[N+]=NC1=C(C(=O)c2ccccc2)C(=O)c2cccc3cccc1c23 | 13% | 18% | 32.7% | 6% | 27% | 20.4% | 18% | 30% | 37% | 6% | 17% | 35.2% | 8% | 40% | 25.4% | 4% | 29% | 70% (active) |
| CC1CCCN(c2cc(N(C)C)c([N+](=O)[O-])cc2F)C1 (configuration not stated) | 34% | 47% | 32.2% | 35% | 49% | 11.7% | 37% | 59% | 38.2% | 34% | 46% | 51.5% | 41% | 86% (active) | 71.8% (active) | 45% | 67% | 37.5% |
| C[C@]12CC[C@H](O)C[C@@H]1CC[C@@H]1[C@@H]2CC[C@]2(C)C=CC[C@@H]12 | -3% | 2% | 49.4% | -7% | -4% | 33.4% | -21% | 1% | 46.8% | -6% | 0% | 77.5% (active) | 9% | 23% | 95.1% (active) | -24% | 33% | 58.8% |
